The results in this text go back to the supplement of paper PMC9446081.

± gives the standard deviation of the averaged measurements.

Sequence of MurC (C4ZRI6 whole entry, looked up): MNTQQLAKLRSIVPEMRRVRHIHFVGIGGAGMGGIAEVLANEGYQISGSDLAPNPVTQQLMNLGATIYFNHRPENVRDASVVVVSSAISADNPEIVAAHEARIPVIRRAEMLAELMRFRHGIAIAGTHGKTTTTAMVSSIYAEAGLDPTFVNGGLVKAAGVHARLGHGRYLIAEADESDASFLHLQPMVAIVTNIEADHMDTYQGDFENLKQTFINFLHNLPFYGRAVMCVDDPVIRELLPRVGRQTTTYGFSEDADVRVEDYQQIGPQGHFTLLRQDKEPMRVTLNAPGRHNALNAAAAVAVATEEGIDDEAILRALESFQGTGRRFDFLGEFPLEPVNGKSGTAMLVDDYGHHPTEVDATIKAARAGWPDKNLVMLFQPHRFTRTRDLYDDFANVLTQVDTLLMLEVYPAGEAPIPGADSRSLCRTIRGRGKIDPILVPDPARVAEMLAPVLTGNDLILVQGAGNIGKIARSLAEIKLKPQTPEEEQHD

This test has as its target MurC (UniProt C4ZRI6). As to the kind of experiment: relative enzymatic activity vs untreated control (fraction); higher = less inhibition. Conditions: 100 µM; incubation time: 2 h at 37 C. The protocol: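 In vitro enzymatic inhibition assays (ProFoldin kits) for 12 purified essential E. coli enzymes or complexes, each treated with 218 active antibacterial compounds at 100 µM for 2 h at 37°C. Read-outs were fluorescence or absorbance (phosphate detection, dye binding), converted to activity via standard curves and expressed relative to untreated DMSO controls.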
Turning to `NCC1OC(OC2C(N)CC(N)C(OC3OC(CO)C(O)C(N)C3O)C2O)C(N)C(O)C1O.O=S(=O)(O)O` (stereo not given), the relative enzymatic activity came out at 1.04 ± 0.018.

Consider `C[C@H]1[C@H](NC(=O)/C(=N\OC(C)(C)C(=O)O)c2csc(N)n2)C(=O)N1S(=O)(=O)O`, for which the relative enzymatic activity is 1.29 ± 0.45.

`CCn1cc(C(=O)O)c(=O)c2cnc(N3CCNCC3)nc21` displayed a relative enzymatic activity of 0.99 ± 0.052.

`Nc1nc(C(=CCC(=O)O)C(=O)NC2C(=O)N3C(C(=O)O)=CCSC23)cs1` (stereo not given) yielded a relative enzymatic activity of 0.885 ± 0.2.

`Cl.O=C(O)c1cn(-c2ccc(F)cc2)c2cc(N3CCNCC3)c(F)cc2c1=O` came in with a relative enzymatic activity of 0.836 ± 0.012.

In the case of `Cc1cc(C(C)(C)CC(C)(C)C)ccc1OCCOCC[N+](C)(C)Cc1ccccc1.[Cl-]`, the relative enzymatic activity stood at 0.647 ± 0.59.

As for `C=C1c2cccc(O)c2C(=O)[C@@H]2C(=O)[C@]3(O)C(=O)[C@@H](C(N)=O)C(=O)[C@@H](N(C)C)[C@@H]3[C@@H](O)[C@H]12`, the relative enzymatic activity was determined as 1.03 ± 0.034.

Compound `CN[C@@H]1[C@H](O[C@H]2[C@H](O[C@@H]3[C@@H](O)[C@H](O)[C@@H](NC(=N)N)[C@H](O)[C@H]3NC(=N)N)O[C@@H](C)[C@]2(O)CO)O[C@@H](CO)[C@H](O)[C@H]1O.CN[C@@H]1[C@H](O[C@H]2[C@H](O[C@@H]3[C@@H](O)[C@H](O)[C@@H](NC(=N)N)[C@H](O)[C@H]3NC(=N)N)O[C@@H](C)[C@]2(O)CO)O[C@@H](CO)[C@H](O)[C@H]1O` came in with a relative enzymatic activity of 0.963 ± 0.063.

In turn, `CN(C)c1ccc(O)c2c1C[C@H]1C[C@H]3[C@H](N(C)C)C(=O)[C@@H](C(N)=O)C(=O)[C@@]3(O)C(=O)[C@H]1C2=O` gave a relative enzymatic activity of 1.11 ± 0.018.

`Cl.N=C(N)n1cccn1` registered a relative enzymatic activity of 0.968 ± 0.063.

With `NC(=O)[C@@H]1C(=O)C[C@@H]2C[C@@H]3Cc4cccc(O)c4C(=O)[C@@H]3C(=O)[C@]2(O)C1=O`, the relative enzymatic activity was found to be 1.17 ± 0.092.

In the case of `Cc1cc(=O)c(C(=O)N[C@@H](C(=O)N[C@@H]2C(=O)N3C(C(=O)O)=C(CSc4nnnn4C)CS[C@H]23)c2ccc(O)cc2)c[nH]1`, the relative enzymatic activity turned out to be 1.18 ± 0.11.

`Cc1cc(O)c(C(=O)NC(C(=O)NC2C(=O)N3C(C(=O)O)=C(CSc4nnnn4C)CSC23)c2ccc(O)cc2)cn1` (stereo not given) displayed a relative enzymatic activity of 0.971 ± 0.12.

For the compound `CCC=C(C(=O)NC1C(=O)N2C(C(=O)OCOC(=O)C(C)(C)C)=C(COC(N)=O)CSC12)c1csc(N)n1.Cl` (stereo not given), the relative enzymatic activity worked out at 0.843 ± 0.14.

`COC1C=COC2(C)Oc3c(C)c(O)c4c(O)c(c(C=NN5CCN(C6CCCC6)CC5)c(O)c4c3C2=O)NC(=O)C(C)=CC=CC(C)C(O)C(C)C(O)C(C)C(OC(C)=O)C1C` (stereo not given) registered a relative enzymatic activity of 0.182 ± 0.016.

With `CO/N=C1\CN(c2nc3c(cc2F)c(=O)c(C(=O)O)cn3C2CC2)C[C@@H]1CN`, the relative enzymatic activity stood at 0.717 ± 0.047.

Turning to `CCCCCCCCCCCCCCCC[N+](C)(C)Cc1ccccc1.[Cl-]`, the relative enzymatic activity was found to be 0.176 ± 0.051.

`O=c1[nH]c(=O)n(C2CC(O)C(CO)O2)cc1F` (stereo not given): the relative enzymatic activity was 0.948 ± 0.082.

`O=C1CN(/N=C/c2ccc([N+](=O)[O-])o2)C(=O)N1` had a relative enzymatic activity of 1.33 ± 0.34.

`NCC1OC(OC2C(N)CC(N)C(OC3OC(CO)C(O)C(N)C3O)C2O)C(N)CC1O` (stereo not given) showed a relative enzymatic activity of 1.11 ± 0.046.

Take `C=CC1=C(C(=O)O)N2C(=O)[C@@H](NC(=O)/C(=N\OCC(=O)O)c3csc(N)n3)[C@H]2SC1`: the relative enzymatic activity worked out at 1.12 ± 0.017.

Take `Nc1ncn(C2OC(CO)C(O)C2O)c(=O)n1` (stereo not given): the relative enzymatic activity was 0.989 ± 0.025.

With `O=C1OCCN1N=Cc1ccc([N+](=O)[O-])o1`, the relative enzymatic activity was determined as 1.03 ± 0.054.

`CCn1cc(C(=O)O)c(=O)c2cc(F)c(N3CCNCC3)cc21` showed a relative enzymatic activity of 1 ± 0.082.

Compound `CN1CCN(c2c(F)cc3c(=O)c(C(=O)O)cn(CCF)c3c2F)CC1` gave a relative enzymatic activity of 1.02 ± 0.011.

In the case of `Cc1scc2c1N(C(=O)CN1CCN(C)CC1)c1ccccc1NC2=O.Cl`, the relative enzymatic activity turned out to be 0.945 ± 0.037.

For `O=C1OC(=O)[C@H]2[C@@H]1[C@H]1CC[C@H]2O1`, the relative enzymatic activity is 1.18 ± 0.093.

Consider `COC(=O)N/N=C/c1c[n+]([O-])c2ccccc2[n+]1[O-]`, for which the relative enzymatic activity is 1 ± 0.079.

Compound `O=c1[nH]c(=O)n([C@H]2C[C@H](O)[C@@H](CO)O2)cc1F` returned a relative enzymatic activity of 0.993 ± 0.019.

Regarding `CCOC(=O)OC(C)OC(=O)C1N2C(=O)C(NC(=O)C(N)c3ccccc3)C2SC1(C)C.Cl` (stereo not given), the relative enzymatic activity amounted to 1.01 ± 0.035.

Take `CN(C)C1C(O)=C(C(N)=O)C(=O)C2(O)C(O)=C3C(=O)c4c(O)cccc4C(C)(O)C3C(O)C12.Cl` (stereo not given): the relative enzymatic activity was found to be 1.09 ± 0.081.

With `Oc1c(Cl)cc(Cl)c(Cl)c1Cc1c(O)c(Cl)cc(Cl)c1Cl`, the relative enzymatic activity was 3.59 ± 0.79.

In the case of `CO/N=C(\C(=O)N[C@@H]1C(=O)N2C(C(=O)O)=C(C)CS[C@H]12)c1csc(N)n1`, the relative enzymatic activity is 0.884 ± 0.037.

`COC1(NC(=O)CSCC#N)C(=O)N2C(C(=O)[O-])=C(CSc3nnnn3C)CSC21.[Na+]` (stereo not given): the relative enzymatic activity was 1.59 ± 0.09.

For the compound `CCOC(=O)CCC(=O)O[C@H]1[C@H](O[C@@H]2[C@@H](C)[C@H](O[C@H]3C[C@@](C)(OC)[C@@H](O)[C@H](C)O3)[C@@H](C)C(=O)O[C@H](CC)[C@@](C)(O)[C@H](O)[C@@H](C)C(=O)[C@H](C)C[C@@]2(C)O)O[C@H](C)C[C@@H]1N(C)C`, the relative enzymatic activity came out at 1.05 ± 0.026.

With `CC(C)(ON=C(C(=O)NC1C(=O)N2C(C(=O)[O-])=C(C[n+]3ccccc3)CSC12)c1csc(N)n1)C(=O)O` (stereo not given), the relative enzymatic activity is 0.704 ± 0.14.

With `CCC(C)C1NC(=O)C(CCNCS(=O)(=O)[O-])NC(=O)C(NC(=O)C(CCNCS(=O)(=O)[O-])NC(=O)C(NC(=O)C(CCNCS(=O)(=O)[O-])NC(=O)CCCCC(C)C)C(C)O)CCNC(=O)C(C(C)O)NC(=O)C(CCNCS(=O)(=O)[O-])NC(=O)C(CCNCS(=O)(=O)[O-])NC(=O)C(C(C)CC)NC1=O.[Na+].[Na+].[Na+].[Na+].[Na+]` (stereo not given), the relative enzymatic activity is 1.05 ± 0.03.

`Cc1c(N)nc([C@H](CC(N)=O)NC[C@H](N)C(N)=O)nc1C(=O)N[C@H](C(=O)N[C@H](C)[C@@H](O)[C@H](C)C(=O)N[C@H](C(=O)NCCc1nc(-c2nc(C(=O)NCCCNCCCCN)cs2)cs1)[C@@H](C)O)[C@@H](O[C@@H]1O[C@@H](CO)[C@@H](O)[C@H](O)[C@@H]1O[C@@H]1O[C@H](CO)[C@@H](O)[C@H](OC(N)=O)[C@@H]1O)c1c[nH]cn1` came in with a relative enzymatic activity of 1.006 ± 0.0098.

Take `CC1COc2c(N3CCN(C)CC3)c(F)cc3c(=O)c(C(=O)O)cn1c23` (stereo not given): the relative enzymatic activity came out at 0.983 ± 0.042.

`CC(C)[C@@H](CC[C@@H](C)[C@H]1CC[C@H]2[C@@H]3[C@H](O)C[C@H]4C[C@@H](NCCCNCCCCNCCCN)CC[C@]4(C)[C@H]3CC[C@]12C)OS(=O)(=O)O`: the relative enzymatic activity turned out to be 1.05 ± 0.014.
